Compound activity (PubChem BioAssay)
This is a sample that favours compounds with a hit; in the whole collection about 1.2% have one here.
NCOA3 inh – inhibitors of human steroid receptor coactivator 3 (SRC3) | Q9Y6Q9 | actives 0.17% (n = 360,000) | inhibition, % at 3.6 µM | HEK293 GAL4-SRC3 luciferase reporter, luminescence;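 active = inhibition above a per-campaign cutoff, the mean of all compounds plus 3 SD, cut at about 60% in these data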;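 note: higher means less SRC3-driven luciferase light from the GAL4 reporter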
NR2F2 inh – NR2F2 (human) inhibition, primary screen. inhibition, % at 8.6 µM. HEK293T NGFI-A luciferase reporter, luminescence. actives 0.7% (n = 370,000). AID 686940;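 active = inhibition above a per-plate cutoff, mean inhibition of test wells between control levels plus 3 SD, cut at about 38% in these data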;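 note: cells cotransfected with COUP-TFII expression vector driving the NGFI-A reporter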
SRC2 inh – inhibits human steroid receptor coactivator 2; HEK293 GAL4-SRC2 luciferase reporter, luminescence; inhibition, % at 9 µM; Q15596; AID 651957; actives 0.17% (n = 370,000);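 active = inhibition above the mean inhibition of all tested compounds plus 3 SD, set per campaign, cut at about 52% in these data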
NCOA1 inh – human NCOA1 inhibition | HEK293 GAL4-SRC1 luciferase reporter, luminescence | inhibition, % at 3.6 µM | actives 0.12% (n = 360,000) | AID 588354;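 active = inhibition above the campaign mean plus 3 SD, with each screening campaign given its own cutoff, cut at about 60% in these data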
NR5A2 inv ag – NR5A2 inverse agonism in reporter assay. HEK293T StAR-luciferase reporter, LRH-1 transfected, 24 h. inhibition, % at 3.6 µM. actives 0.13% (n = 360,000);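 active = inhibition above the mean inhibition of all tested compounds plus 3 SD, cut at about 73% in these data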
Efflux pump mplx – inhibitors of Candida antifungal efflux pumps expressed in yeast; inhibition, % at 10 µM; S. cerevisiae Candida pump triplex, Nile Red efflux; AID 485275; actives 0.44% (n = 330,000);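 active = plate passing quality check with inhibition over a set limit, or well fluorescence over plate mean plus 4 SD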;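 note: Nile Red retained in pooled yeast measured as flow cytometry median fluorescence; higher means more Nile Red kept so more efflux inhibition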
Yeast cmpd fluor – counter-screen for efflux pump inhibitors: compound fluorescence; shares compounds with Efflux pump mplx; S. cerevisiae AD/pABC3, flow cytometry; fluorescence ratio to DMSO, % at 10 µM; actives 4% (n = 1,700); AID 588517;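 active = fluorescence ratio to DMSO above its plate's cutoff, the plate mean ratio plus 5 SD, cut at about 210% in these data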;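 note: unstained yeast with no Nile Red so the signal is compound autofluorescence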
CaMdr1 efflux inh – blocks the Candida albicans Mdr1 efflux pump in yeast. shares compounds with Efflux pump mplx. S. cerevisiae AD/CaMDR1, Nile Red efflux, flow cytometry. inhibition, % at 10 µM. actives 1% (n = 1,700); in the data active = inhibition above about 26%;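 note: higher means more Nile Red retained so more efflux inhibition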
CaCdr2 efflux inh – Candida Cdr2 efflux pump inhibition | AID 588520 | Nile Red retention ratio vs DMSO, % at 10 µM | actives 4% (n = 1,700) | shares compounds with Efflux pump mplx | S. cerevisiae AD/CaCDR2, Nile Red retention, flow cytometry; in the data active = Nile Red retention ratio vs DMSO above about 190%;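 note: higher ratio means more blocking of Cdr2 efflux of the dye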
Cdr1 pump inh – inhibitors of Candida albicans Cdr1 efflux pump; inhibition, % at 10 µM; shares compounds with Efflux pump mplx; actives 1% (n = 1,700); S. cerevisiae AD/CaCDR1, Nile Red efflux, flow cytometry;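 active = inhibition above the screen-wide mean plus twice its standard deviation, cut at about 32% in these data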
VP16 Luc counter – counter-screen for COUP-TFII antagonists: inhibitors of VP16. HEK293 Gal4-VP16 luciferase reporter, luminescence. inhibition, % at 8.5 µM. shares compounds with NR2F2 inh. actives 25% (n = 2,500). AID 687007; in the data active = inhibition above about 13%
COUP-TFII conf – COUP-TFII (NR2F2) inhibition, confirmation assay; shares compounds with NR2F2 inh; HEK293 NGFI-A luciferase reporter, luminescence; inhibition, % at 8.5 µM; actives 45% (n = 2,500);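 active = mean inhibition over three repeats above a set limit taken from the earlier primary screen, cut at about 38% in these data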
Numbers stand for hits; - = inactive; . = no result given; + = active, no number.

SMILES	NCOA3 inh	NR2F2 inh	SRC2 inh	NCOA1 inh	NR5A2 inv ag	Efflux pump mplx	VP16 Luc counter	COUP-TFII conf	others
Cc1ccc(-c2nc(N(C)C3CCN(C)CC3)c3ccccc3n2)cc1	-	-	-	-	-	-	.	.
O=c1c2ccccc2nc(-c2ccccc2)n1-c1ccccc1	-	-	-	-	-	-	.	.
C/C(=N\N=C(N)N)c1ccccc1	-	-	-	-	-	-	.	.
Cc1ccc2c(c1)C1CN(C)CCC1N2C(=O)c1ccc(Br)o1 (stereo unspecified)	-	-	-	-	-	0.6	.	.	Yeast cmpd fluor=-;CaMdr1 efflux inh=-;CaCdr2 efflux inh=-;Cdr1 pump inh=-
CCOc1ccc(N2C(=O)/C(=C/c3ccc(C)o3)C(=O)NC2=S)cc1	-	-	-	-	-	0.9	.	.	Yeast cmpd fluor=-;CaMdr1 efflux inh=-;CaCdr2 efflux inh=-;Cdr1 pump inh=-
CCN1CCN(c2nc3c(c(=O)[nH]2)CCCC3)CC1	-	-	-	-	-	-	.	.
C[C@]12CC[C@H](O)C[C@H]1CC[C@@H]1[C@@H]2C[C@@H](O)[C@]2(C)[C@@H](C3=CC(=O)OC3)CC[C@]12O	75.1	80.7	-	-	102.8	-	29.3	58.5
COC1C(O)C(C)OC(OC2CCC3(C)C(CCC4C3C(O)CC3(C)C(C5=CC(=O)OC5)CCC43O)C2)C1O (stereo unspecified)	90.1	76.6	57.7	87.4	100.8	.	53.9	78.9
O=c1[nH]c(=S)n(-c2ccc(Cl)cc2)c(O)c1/C=N/N1CCOCC1	-	-	-	-	-	-	.	.
CC12CC[C@H]3[C@@H](CCC4(O)C[C@H](O)CCC34/C=N/NC(=O)Cc3ccccc3)C1(O)CCC2C1=CC(=O)OC1 (stereo partly specified)	-	-	-	-	-	-	.	.
CCC(C)N1C(=O)/C(=C\c2ccc(N3CCCCCC3)cc2)C(=O)NC1=S (stereo unspecified)	-	-	-	-	-	-	.	.
CC(C)N(C(=O)CCl)c1ccccc1	-	-	-	-	-	.	.	.
COC(=O)c1ccc(NC(=O)CSc2nc3ccc(N4C(=O)C5C6C=CC(C6)C5C4=O)cc3s2)cc1 (stereo unspecified)	-	64	-	-	-	-	-	-
CCOC(=O)[C@]12Cc3cc(C)ccc3[C@H]1N(C1CCCCC1)C(=O)c1ccccc12	.	-	-	.	-	.	.	.
Cc1ccc2c(c1)N(C(C)C(=O)N1CCC3(CC1)OCCO3)C(=O)CO2 (stereo unspecified)	-	-	-	-	-	-	.	.
CN1/C(=C\C=C2C(=O)NC(=O)NC2=O)C(C)(C)c2ccccc21	-	-	-	-	-	-	.	.
CN1C2c3ccccc3C3C4c5ccccc5C(C31)C(C2[N+](=O)[O-])N4C (stereo unspecified)	-	-	-	-	-	-	.	.
O=C(Nc1c(F)cc(F)cc1F)c1cccn(Cc2ccccc2)c1=O	-	-	-	-	-	0.8	.	.	Yeast cmpd fluor=-;CaMdr1 efflux inh=-;CaCdr2 efflux inh=-;Cdr1 pump inh=-
CCOC(=O)[C@]12Cc3cc(Cl)ccc3[C@H]1N(C1CCCCC1)C(=O)c1cc(OC)ccc12	.	59	-	.	97	.	53	60
COC(=O)C1=C(c2ccc(-c3ccccc3)c(F)c2)C[C@@H]2CC[C@H]1N2C(=O)N1CCCC1	-	66.9	-	-	-	-	-	47.1
CC(=O)OC1CC(OC2C(O)CC(OC3C(O)CC(OC4CCC5(C)C(CCC6C5CC(O)C5(C)C(C7=CC(=O)OC7)CCC65O)C4)OC3C)OC2C)OC(C)C1OC1OC(CO)C(O)C(O)C1O (stereo unspecified)	90.2	78.7	61.2	87.0	102.6	.	51.6	76.3
CCC(=NCc1cccnc1)c1c(O)n(-c2ccccc2C)c(=O)[nH]c1=O	-	-	-	-	-	-	.	.
CCC(C)N1C(=O)/C(=C\c2cc3c4c(c2)CCCN4CCC3)C(=O)NC1=S (stereo unspecified)	-	-	-	-	-	0.7	.	.	Yeast cmpd fluor=-;CaMdr1 efflux inh=-;CaCdr2 efflux inh=-;Cdr1 pump inh=-
O=c1c2ccccc2[se]n1-c1ccccc1	-	-	-	-	-	4.0	.	.	Yeast cmpd fluor=-;CaMdr1 efflux inh=-;CaCdr2 efflux inh=-;Cdr1 pump inh=-
COC(=O)C1=C(c2ccccc2)C[C@@H]2CC[C@H]1N2C(=O)NCc1cccc2ccccc12	-	-	-	-	-	-	.	.
SMILES	NCOA3 inh	NR2F2 inh	SRC2 inh	NCOA1 inh	NR5A2 inv ag	Efflux pump mplx	VP16 Luc counter	COUP-TFII conf	others
CCOC(=O)[C@]12Cc3ccc(C)cc3[C@H]1N(C1CCCCC1)C(=O)c1ccccc12	.	50	-	.	-	.	17	-
Cc1ccc(Cn2nc(C(=O)Nc3ccc(Br)cc3)cc2C)cc1	-	53	-	-	-	-	-	-
Clc1ccc(C(c2ccc(Cl)cc2)n2cc[n+](CC(OCc3ccc(Cl)cc3Cl)c3ccc(Cl)cc3Cl)c2)cc1 (stereo unspecified)	-	-	-	-	-	90	.	.	Yeast cmpd fluor=-;CaMdr1 efflux inh=-;CaCdr2 efflux inh=+;Cdr1 pump inh=-
Cc1cc(/C=C2\C(=O)NC(=O)N(c3ccc(Cl)cc3)C2=O)c(C)n1-c1sc2c(c1C#N)CCCC2	-	-	-	-	-	0.8	.	.	Yeast cmpd fluor=-;CaMdr1 efflux inh=-;CaCdr2 efflux inh=-;Cdr1 pump inh=-
CCCCc1nc2ccccc2c(=O)n1-c1ccc(O)cc1	-	-	-	-	-	-	.	.
CC(=NCc1cccnc1)c1c(O)n(-c2ccccc2C)c(=O)[nH]c1=O	-	-	-	-	-	1.8	.	.	Yeast cmpd fluor=-;CaMdr1 efflux inh=-;CaCdr2 efflux inh=-;Cdr1 pump inh=-
C=C1C(=O)OC2C1CCC(C)C1(O)C=CC(=O)C21C (stereo unspecified)	-	-	-	-	-	.	.	.
C[C@]12CC[C@H](O)C[C@H]1CC[C@@H]1[C@@H]2CC[C@]2(C)[C@@H](C3=CC(=O)OC3)CC[C@]12O	84.9	77.0	-	82.6	102.1	-	46.6	73.5
